An excerpt weighted towards active compounds, which were near 7.8% of everything screened.
MITF inhib: inhibitors of MITF, primary screen, MITF inhibitor project, cell-based, luminescence; TRPM1 promoter luciferase, 24 h; inhibition, % (test concentration not listed); actives 0.28% (n = 37,000); AID 2240, 2010; in the data active = inhibition above about 85%; inconclusive = no clear call, values can overlap the other calls; inactive = below about 68%;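 also: human melanocyte line stably carrying TRPM1 promoter luciferase reporter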
Hedgehog inh: Hedgehog pathway signaling inhibitors, primary screen, luminescence, Shh-LIGHT2 cells, Gli-luciferase; inhibition, % (no concentration beside the values); Shh-LIGHT2 Gli-luciferase reporter, 30 h; actives 2.1% (n = 22,000);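 active = mean inhibition across valid replicates above about 65%, limit read from the data; inconclusive = mean under the limit, yet half or more replicates past it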;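 also: pathway switched on by Shh-conditioned medium diluted 1 in 25 in low serum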
NOMO-1 viab: NOMO-1 AML cell viability reduction, primary screen, STK33 inhibitor project, CellTiter-Glo luminescence | NOMO-1 AML viability, 72 h | inhibition, % (concentration not given with the values) | actives 7.5% (n = 37,000); in the data active = inhibition above about 80%; inconclusive = no clear call, values can overlap the other calls
PD-1 reverse act: activators reversing PD-1 mediated T-cell inhibition, primary screen, luminescence, primary human CD4 T cells, PD-L1 beads; CellTiter-Glo 96 h; 29,000 tested, under 10 active; activation, % (test concentration not listed); call rule not given here
Each line names hits and unclear results; the compound was inactive in the other large screens.

Cc1ccc(S(=O)(=O)N(C)C[C@H]2Oc3ccc(NC(=O)Nc4ccc(C(F)(F)F)cc4)cc3C(=O)N([C@H](C)CO)C[C@@H]2C)cc1	NOMO-1 viab 126.0 (no result: PD-1 reverse act)
CO[C@@H]1C=C[C@@]23c4cc5c(cc4CN(CC2O)[C@H]3C1)OCO5 (some centres not stated)	Hedgehog inh 88, NOMO-1 viab 113
COCCCN=C1NS(=O)(=O)c2ccccc21	none (no result: Hedgehog inh, PD-1 reverse act)
COc1cc2c(cc1NC(=S)NCc1ccco1)oc1ccccc12	NOMO-1 viab 93 (no result: Hedgehog inh)
COc1ccc(S(=O)(=O)Nc2ccc3c(c2)C(=O)N([C@H](C)CO)C[C@H](C)[C@H](CN(C)Cc2ccc(C(=O)Nc4ccccc4N)cc2)OCCCC[C@@H](C)O3)cc1	NOMO-1 viab 126 (no result: Hedgehog inh)
COc1cc(/C=C/C(=O)OC2CC3CCC2(C)C3(C)C)ccc1O (configuration not stated)	NOMO-1 viab 104
Cc1cccc(NC(=O)CN(c2cc(Cl)c(Cl)cc2Cl)S(C)(=O)=O)c1	none (no result: Hedgehog inh)
COC(=O)c1ccc(NC(=O)CN(c2ccc(Cl)cc2C)S(C)(=O)=O)cc1	none (no result: Hedgehog inh)
C[C@@H]1CCCCO[C@H](CN(C)Cc2ccc(Cl)c(Cl)c2)[C@@H](C)CN([C@H](C)CO)C(=O)c2cc(NS(=O)(=O)c3ccc(Cl)cc3)ccc2O1	NOMO-1 viab 116
CSc1c(C#N)c(-c2cccs2)nn1CNC(=O)Nc1ccccc1C(F)(F)F	none
C[C@@H]1CCCCO[C@@H](CN(C)C)[C@@H](C)CN([C@H](C)CO)C(=O)c2cc(NC(=O)Nc3ccccc3)ccc2O1	NOMO-1 viab 108
Oc1cc(O)cc(/C=C/c2ccc(O)c(O)c2)c1	MITF inhib 94, Hedgehog inh 82, NOMO-1 viab 113 (no result: PD-1 reverse act)
C[C@@H]1CN([C@@H](C)CO)C(=O)c2cccc(NC(=O)Nc3ccccc3)c2O[C@@H]1CN(C)Cc1ccc(-c2ccccc2)cc1	NOMO-1 viab 102
C[C@H](CO)N1C[C@H](C)[C@@H](CN(C)CC2CC2)Oc2c(NC(=O)CCCCCC(=O)Nc3ccccc3N)cccc2C1=O	NOMO-1 viab 121 (no result: Hedgehog inh)
C[C@@H]1CN([C@@H](C)CO)C(=O)c2cccc(NC(=O)c3cnccn3)c2O[C@@H]1CN(C)Cc1ccc(C(=O)Nc2ccccc2N)cc1	NOMO-1 viab 129 (no result: Hedgehog inh)
C[C@H]1CN([C@@H](C)CO)C(=O)c2cc(NC(=O)Cc3ccccc3)ccc2O[C@H]1CN(C)Cc1ccc2c(c1)OCO2	NOMO-1 viab 95.2 (no result: Hedgehog inh)
COc1ccc(NC(=O)N(C)C[C@H]2Oc3ccc(NC(=O)Nc4ccc(C(F)(F)F)cc4)cc3CC(=O)N([C@@H](C)CO)C[C@H]2C)cc1	NOMO-1 viab 124 (no result: Hedgehog inh, PD-1 reverse act)
c1ccc(-c2nn3c(Cn4cnc5ccccc54)nnc3s2)nc1	none (no result: Hedgehog inh, PD-1 reverse act)
Cc1ccc(S(=O)(=O)Nc2ccc3c(c2)CC(=O)N([C@@H](C)CO)C[C@H](C)[C@H](CN(C)Cc2ccc(Cl)c(Cl)c2)O3)cc1	none
O=C(O)C1C2CCC(C2)C1C(=O)c1ccccc1 (configuration not stated)	none
C[C@H](CO)N1C[C@H](C)[C@@H](CN(C)Cc2ccc(Oc3ccccc3)cc2)Oc2ccc(NS(=O)(=O)c3ccccc3)cc2C1=O	none (no result: Hedgehog inh)
Cc1cc(N(CC(=O)Nc2ccc(Cl)cc2C)S(C)(=O)=O)ccc1Br	NOMO-1 viab 87 (no result: Hedgehog inh)
Cc1cc(C)c(Cn2nc(C(C)(C)C)cc2C(=O)NN2CCOCC2)c(C)c1	none
Cc1ccc(S(=O)(=O)N(C)C[C@@H]2Oc3ccc(NC(=O)Nc4ccc(C(F)(F)F)cc4)cc3C(=O)N([C@H](C)CO)C[C@H]2C)cc1	NOMO-1 viab 97.0
C[C@H](CO)N1C[C@H](C)[C@@H](CN(C)C(=O)Nc2cccc3ccccc23)Oc2c(NC(=O)Nc3ccc(F)cc3)cccc2C1=O	Hedgehog inh 80
O=C(COc1ccc(Cl)cc1Cl)Nc1ccc(O)c(-c2nc3ccccc3s2)c1	NOMO-1 viab 103 (no result: Hedgehog inh)
Cc1ccccc1-c1nc2cc(NC(=O)COc3ccc(Cl)cc3)ccc2o1	none (no result: Hedgehog inh, PD-1 reverse act)
CC(C)NC(=O)N(C)C[C@H]1Oc2ccc(NC(=O)Nc3ccc(C(F)(F)F)cc3)cc2CC(=O)N([C@H](C)CO)C[C@H]1C	NOMO-1 viab inconclusive
C[C@@H]1CN([C@@H](C)CO)C(=O)Cc2cc(NC(=O)Nc3ccc(F)cc3)ccc2O[C@@H]1CN(C)Cc1ccc(C(F)(F)F)cc1	NOMO-1 viab 113.2
CC(C)CC(NC(=O)Nc1cccc2ccccc12)C(=O)O (configuration not stated)	none
C[C@@H]1CN([C@@H](C)CO)C(=O)c2cccc(NC(=O)c3cnccn3)c2O[C@@H]1CN(C)Cc1ccncc1	none
C[C@@H]1CCCCO[C@@H](CN(C)Cc2ccccc2)[C@@H](C)CN([C@H](C)CO)C(=O)c2cc(NS(=O)(=O)c3ccccc3)ccc2O1	none
COc1ccc(C)cc1NC(=O)CN(c1cccc(F)c1)S(C)(=O)=O	none (no result: Hedgehog inh, PD-1 reverse act)
Cc1c(/C=C2\SC(c3ccccc3)=NC2=O)c(=O)n(-c2ccccc2)n1C	none
c1ccc(CN(CCN(Cc2ccccn2)Cc2ccccn2)Cc2ccccn2)nc1	MITF inhib 88, NOMO-1 viab 98
Cc1ccc(S(=O)(=O)Nc2cccc3c2O[C@H](CN(C)CC2CCCCC2)[C@@H](C)CN([C@@H](C)CO)C3=O)cc1	none
Cc1ccc(S(=O)(=O)CCSc2sc(C#N)c3c2C(=O)CC(C)(C)C3)cc1	Hedgehog inh 66, NOMO-1 viab 94
COC(=O)c1sc2c(C)cc(Cl)c(C)c2c1C(=O)Oc1ccccc1	none
Cn1c(=O)c2c(nc(N3CCOCC3)n2CCCN)n(C)c1=O	none (no result: Hedgehog inh, PD-1 reverse act)
CCOc1ccccc1NC(=O)C(C)Oc1ccc(OC)cc1 (configuration not stated)	NOMO-1 viab 105 (no result: Hedgehog inh)
C[C@@H]1CN([C@H](C)CO)C(=O)c2cccc(N(C)C)c2O[C@H]1CN(C)Cc1ccc(-c2ccccc2)cc1	NOMO-1 viab 86
C[C@H](CO)N1C[C@H](C)[C@H](CN(C)Cc2ccc(-c3ccccc3)cc2)Oc2ccc(NC(=O)Nc3ccc(C(F)(F)F)cc3)cc2C1=O	NOMO-1 viab 92.0 (no result: Hedgehog inh)
C=C1C(=O)O[C@H]2C1CCC(C)=C1C(=O)C=C(C)[C@@H]12 (some centres not stated)	NOMO-1 viab 115
O=C(COc1ccc(Cl)cc1)Nc1ccc2oc(-c3cccc(F)c3)nc2c1	none (no result: Hedgehog inh)
COc1ccc(CC(=O)Nc2ccc(NC(=O)c3ccco3)cc2)cc1OC	NOMO-1 viab 114 (no result: Hedgehog inh)
O=C(Cn1cnc2ccccc2c1=O)Nc1ccc2c(c1)oc1ccccc12	none (no result: Hedgehog inh)
C[C@@H]1CN([C@H](C)CO)C(=O)c2cccc(NC(=O)c3ccncc3)c2O[C@H]1CN(C)Cc1ccc(Oc2ccccc2)cc1	Hedgehog inh inconclusive, NOMO-1 viab 91
COC(=O)c1ccc(NC(=O)CN(c2ccc(I)cc2)S(C)(=O)=O)cc1	none (no result: Hedgehog inh)
